Dicer inh = human Dicer pre-microRNA cleavage inhibition; Q9UPY3; cat-ELCCA pre-miR-21 Dicer processing, chemiluminescence; active compounds read high; z-score at 25 µM; hit rate 6% among 47,000; AID 1347074; in the data active means z-score above about 3, passing the limit was not always enough;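 further: plate controls were vehicle for no effect and no enzyme for full effect; higher signal means more uncleaved substrate so more Dicer inhibition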
Target sequence (Q9UPY3 whole entry, looked up): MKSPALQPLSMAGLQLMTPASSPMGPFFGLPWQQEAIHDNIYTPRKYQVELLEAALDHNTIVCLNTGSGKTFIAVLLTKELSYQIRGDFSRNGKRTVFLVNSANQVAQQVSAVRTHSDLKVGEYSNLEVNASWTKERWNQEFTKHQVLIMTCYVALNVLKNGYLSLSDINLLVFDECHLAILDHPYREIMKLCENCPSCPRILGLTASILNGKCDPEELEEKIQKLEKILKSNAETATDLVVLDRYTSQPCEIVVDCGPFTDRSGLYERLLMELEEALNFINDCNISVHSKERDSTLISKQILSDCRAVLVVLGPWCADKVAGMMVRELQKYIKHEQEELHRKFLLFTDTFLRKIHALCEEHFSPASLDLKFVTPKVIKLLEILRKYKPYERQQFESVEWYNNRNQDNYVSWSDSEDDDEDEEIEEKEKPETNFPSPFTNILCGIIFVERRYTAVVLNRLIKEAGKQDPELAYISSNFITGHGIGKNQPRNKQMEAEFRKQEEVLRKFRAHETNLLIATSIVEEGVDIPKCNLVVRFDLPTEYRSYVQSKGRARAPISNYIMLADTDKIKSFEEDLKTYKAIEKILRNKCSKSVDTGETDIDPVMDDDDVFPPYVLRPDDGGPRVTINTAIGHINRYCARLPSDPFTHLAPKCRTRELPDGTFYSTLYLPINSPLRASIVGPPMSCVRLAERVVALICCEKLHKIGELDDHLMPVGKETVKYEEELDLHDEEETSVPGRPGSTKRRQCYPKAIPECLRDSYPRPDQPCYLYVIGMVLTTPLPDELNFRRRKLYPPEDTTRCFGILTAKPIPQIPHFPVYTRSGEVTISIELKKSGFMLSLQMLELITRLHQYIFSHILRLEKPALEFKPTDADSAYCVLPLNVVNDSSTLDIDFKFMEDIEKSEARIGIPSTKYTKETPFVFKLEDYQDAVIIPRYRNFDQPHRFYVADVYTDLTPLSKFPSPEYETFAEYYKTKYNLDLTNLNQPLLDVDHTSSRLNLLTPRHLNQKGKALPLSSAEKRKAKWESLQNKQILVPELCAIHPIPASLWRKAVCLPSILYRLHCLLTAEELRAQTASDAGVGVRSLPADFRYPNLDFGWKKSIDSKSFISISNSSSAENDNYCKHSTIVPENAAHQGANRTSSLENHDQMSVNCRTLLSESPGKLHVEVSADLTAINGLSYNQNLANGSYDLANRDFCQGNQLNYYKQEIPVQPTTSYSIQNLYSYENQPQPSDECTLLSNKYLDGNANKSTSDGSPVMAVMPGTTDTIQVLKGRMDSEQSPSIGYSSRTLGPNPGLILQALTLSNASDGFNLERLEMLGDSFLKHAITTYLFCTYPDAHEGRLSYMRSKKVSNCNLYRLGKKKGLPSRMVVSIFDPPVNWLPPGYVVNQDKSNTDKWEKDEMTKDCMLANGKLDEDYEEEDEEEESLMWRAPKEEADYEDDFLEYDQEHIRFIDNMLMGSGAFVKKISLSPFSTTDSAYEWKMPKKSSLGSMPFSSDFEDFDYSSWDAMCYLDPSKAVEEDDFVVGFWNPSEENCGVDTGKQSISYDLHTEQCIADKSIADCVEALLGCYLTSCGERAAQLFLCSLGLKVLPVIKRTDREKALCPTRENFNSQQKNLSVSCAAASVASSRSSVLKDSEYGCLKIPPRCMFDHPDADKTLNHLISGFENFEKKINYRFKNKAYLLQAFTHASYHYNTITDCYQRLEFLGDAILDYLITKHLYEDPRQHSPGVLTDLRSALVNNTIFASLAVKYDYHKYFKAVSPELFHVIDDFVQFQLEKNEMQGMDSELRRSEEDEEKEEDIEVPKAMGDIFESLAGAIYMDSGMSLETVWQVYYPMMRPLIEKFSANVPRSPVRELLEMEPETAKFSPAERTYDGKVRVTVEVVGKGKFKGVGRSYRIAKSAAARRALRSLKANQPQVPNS
Numbers without * were called inactive. Many of the other results were omitted from the sample, so hits are more common in it than they were.

SMILES	Dicer inh
CCOC(=O)c1c(NC(=O)CSc2nnc(C)c(=O)[nH]2)sc2c1CCCC2	3.3*
Clc1ccc(CN2CCN(C3CCCCC3)CC2)cc1	-2.5
Cc1ccc(C(=O)c2oc3ccccc3c2N)cc1	0.43
CCOc1ccc(-c2nc(-c3ccc(Cl)cc3)no2)cc1OCC	3.6*
CC(Sc1nnc2sc3ccccc3n12)C(=O)O (centres undefined)	0.44
CC(=O)C1C(=O)c2c(Cl)c(Cl)c(Cl)c(Cl)c2C1=O	5.1*
O=c1c2ccccc2cnn1-c1ccc2ccccc2c1	-1.2
COC(=O)c1cccc(CS(C)(=O)=O)c1	0.54
Cc1ccc(NC(=O)c2sc3cc(C(C)(C)C)sc3c2C)cc1	-0.48
Cc1cc(Cl)ccc1NNC(=O)CCc1ccccc1	-3.4
CN(C)/C=N/S(=O)(=O)c1ccc(-n2nc(C(F)(F)F)cc2-c2cccs2)cc1	-3.1
Cc1ccc(S(=O)(=O)N/N=C/c2nccs2)cc1	-1.2
O=C1C(Oc2ccccc2)C(c2ccc3c(c2)OCO3)N1CCc1ccc(F)cc1 (centres undefined)	1.2
O=C(Oc1ccc2occ([N+](=O)[O-])c2c1)c1ccc(C(F)(F)F)cc1	4.7*
CCOCCOC(=O)C1=C(C)NC2=C(C(=O)CCC2)C1c1cc(Br)c(O)c(OC)c1 (centres undefined)	0.03
CCCCn1c(SCC(=O)OC)nc2sc3c(c2c1=O)CCC3	4.3*
CCCCNc1ncnc2scc(-c3ccccc3)c12	-1.6
CN1C(=O)c2ccccc2Sc2cc([N+](=O)[O-])ccc2S1(=O)=O	6.5
CC1=CC(C)(C)N(C(=O)Nc2ccccc2)c2ccccc21	3.5*
CCN(CC)c1ccc(Nc2nc(-c3sc(N)nc3C)cs2)cc1	-0.11
O=C(COc1ccc(Cl)cc1)Nc1ccc(Cl)cn1	0.71
C=CCN1C(=O)/C(=C\c2ccc(OCc3ccccc3)cc2)N=C1c1ccccc1	0.88
COC1(OC)C/C=C\CC(OC)(OC)C/C=C\C1	-0.31
O=C(Nc1cccnc1)c1cnn2c(C(F)F)cc(-c3ccccc3)nc12	0.83
CCC1=Nc2ccccc2-c2nnc(SC)nc2O1	0.12
SMILES	Dicer inh
COc1ccc(Oc2coc3c(CN(C)C)c(O)ccc3c2=O)cc1	0.83
CC1=C(C(=O)OCC2CCCO2)C(c2ccccc2OCc2ccccc2)C2=C(CCCC2=O)N1 (centres undefined)	3.6*
c1ccc2c(c1)NC(c1ccc3c(c1)OCCO3)n1cccc1-2 (centres undefined)	2.6
NC1=NC(c2cccc(Br)c2)n2c(nc(=O)c3ccccc32)N1 (centres undefined)	-0.09
CSC(=NC(C)(C)CO)Nc1c(C)cccc1C	4.8*
CCCc1cc(=O)oc2cc(OCC(=O)O)ccc12	1.1
COC(=O)C1=C(C)NC2=C(C(=O)CC(c3ccc(OC)c(OC)c3)C2)C1c1ccc(OC)cc1OC (centres undefined)	2.9
CN(n1cnc2ccsc2c1=O)S(=O)(=O)c1ccc(Cl)cc1	0.02
O=C(O)c1cc(Cl)cc(Cl)c1Sc1c(Cl)cc(Cl)cc1C(=O)O	-0.28
Cc1ccc(S(=O)(=O)Nc2ccc(O)c3cccnc23)cc1	3.3*
CCOc1ccc(-n2nc3cc(C)c(N)cc3n2)cc1	4.6*
C=C1SC(Nc2ccccc2OC)=NC1(C)C	-1.3
COCCOc1cc(COC)nc(-c2cccc(C)c2)n1	2
O=C(Cn1nnc(N2CCOCC2)n1)NNC(=S)Nc1ccc(F)cc1F	0.13
O=C(Cc1c(F)cccc1Cl)NC(=O)Nc1ccc(Cl)cc1	0.22
NC(=O)CN1C(C(=O)c2ccccc2)=C(N2CCOCC2)c2ccccc2S1(=O)=O	0.95
CC(C)(C)C1CCc2c(sc(NC(=O)CCC(=O)O)c2C(=O)Nc2ccccc2Cl)C1 (centres undefined)	-0.75
COc1ccc(-c2csnn2)cc1S(=O)(=O)Nc1ccccc1	2.2
Nc1nc(Nc2ccccc2)nc2c1ncn2[C@@H]1O[C@H](CO)[C@H](O)C1O (some centres undefined)	-1.4
COc1ccc(-c2nc3c4c5c(sc4ncn3n2)CCCC5)cc1	0.04
CCCC(C(=O)O)N1C(=O)NC2NC(=O)NC21 (centres undefined)	3.4*
c1ccc2c(c1)CCN2Cn1nnc2ccccc21	4.4*
CC(=O)Nc1ccc(NC(=O)CCC(=O)O)cc1	-1.3
CC1=CC(C)(C)Nc2ccc(OC(=O)c3ccc(Cl)cc3)cc21	4.6
COc1cc(-c2ccc(=O)[nH]n2)ccc1OC(F)F	0.07
SMILES	Dicer inh
COc1ccc(C2c3c(oc4cc(C)c(C)cc4c3=O)C(=O)N2c2ccccn2)cc1 (centres undefined)	-0.09
O=C1C2C(c3ccc(Cl)cc3)OC3(C(=O)c4ccccc4C3=O)C2C(=O)N1C1CCCCC1 (centres undefined)	2.9
CCSCCOC(=O)C1=C(C)NC2=C(C(=O)CC(C)(C)C2)C1c1ccsc1 (centres undefined)	11
CCOC(=O)NC(=S)Nc1ccc(C(C)(C)C)cc1Cl	2.7
COc1ccc(-c2nnc3c4ccccc4c(C)nn23)cc1S(=O)(=O)N1CCCC1	5.5*
O=C(O)CSc1nncc2ccccc12	1.2
COc1cccc2c1OC(c1ccccc1)N1N=C(c3ccccc3O)CC21 (centres undefined)	1.5
O=C(CN1CCCc2ccccc21)N1CCCc2ccccc21	-0.52
O=C(CSc1ncn[nH]1)Nc1nnc(-c2ccccc2)s1	-0.22
O=C(c1cccs1)c1cn(CC(=O)N2CCOCC2)c2ccccc12	0.7
CCc1ccc(N2C(=O)C3NN=C(C(=O)OCc4ccccc4)C3C2=O)cc1 (centres undefined)	0.43
C/C(Cc1ccccc1)=N\NC(=O)c1ccncc1	-0.68
O=C(O)COc1ccc(/C=C/c2nc(-c3ccccc3O)n(-c3ccccc3)n2)cc1	1.3
Cc1cc(O)cc2occ(-c3cnn(-c4ccccc4)c3)c(=O)c12	0.03
CC(=O)c1ccc(O)c(C(=O)NC2(O)C(=O)c3ccccc3C2=O)c1	-4.2
O=C(Nc1ccc(OCc2ccccc2)cc1)N1CCN(C(=O)C2COc3ccccc3O2)CC1 (centres undefined)	-0.69
CN(C)C(=S)SCc1ccccc1C(=O)Oc1c(Cl)cccc1Cl	3.6*
COCCOC(=O)c1c(C)n(S(C)(=O)=O)c2ccc(NS(C)(=O)=O)cc12	0.91
O=C(O)C(O)C(O)C(O)C(O)C(=O)O (centres undefined) (tested in a mixture with another compound)	-0.59
C/C(=N\NC(=O)c1ccc(Cl)cc1)c1ccccc1O	33*
CC1CCc2c(sc(NC(=O)Cn3nc(C(F)(F)F)c4c3CCCC4)c2C(N)=O)C1 (centres undefined)	0.16
CSc1ccc(/C=N/Nc2ccc(Cl)cc2Cl)s1	5.2
CC(=O)Nc1cc(Sc2ccc(Cl)cc2)c(F)cc1[N+](=O)[O-]	-0.83
CNC(=O)NNc1ccc(-c2csnn2)cc1	0.33
CC(C)COC(=O)C(C)Oc1ccc2c(c1)oc(=O)c1ccccc12 (centres undefined)	0.93
SMILES	Dicer inh
N#Cc1c(N2C(=O)C3CC=C(Cl)CC3C2=O)sc2c1CCCC2 (centres undefined)	1.3
COc1ccc(C(=O)NC2=NCCS2)cc1OC	1
COc1ccc(OC(=O)c2cc3ccccc3o2)cc1	4.7*
CCC(C)C1=CC(=Nc2c(C)n(C)n(-c3ccccc3)c2=O)C=C(C(C)CC)C1=O (centres undefined)	0.51
CCCCOc1ccc(C2c3c(oc4ccccc4c3=O)C(=O)N2c2nncs2)cc1OCC (centres undefined)	-0.3
Cn1c(Sc2ncnc3c2nnn3Cc2ccccc2)nnc1-c1ccccc1	-0.84
CC1(C)O[C@@H]2C[C@H]3[C@@H]4C[C@H](F)C5=CC(=O)CC[C@]5(C)[C@H]4[C@@H](O)C[C@]3(C)[C@]2(C(=O)CO)O1	0.2
CCOc1ccccc1C1NC(=O)c2c(sc3c2CCN(C)C3)N1 (centres undefined)	-1
c1coc(C2NCCc3ccccc32)c1 (centres undefined)	1
